In PubChem BioAssay AID602399 (Sanford-Burnham Center for Chemical Genomics, 2012):
Among all 360,000 compounds or so, about 2,800 (0.78%) were called active. Cut-off read from the data, not from the text of the source: active = inhibition above about 26%; inactive = the rest. What follows is part of a selection rich in actives, with near analogues and random picks from the rest.

tested on: Nicotinate-nucleotide adenylyltransferase NadD (Staphylococcus aureus N315); assay: inhibitors of S. aureus NadD, primary screen, biochemical, colorimetric, uHTS (AID 602399); details: purified NadD enzyme, colorimetric absorbance read-out; at 20 µM; stronger effect = higher value

SMILES	inhibition
CC(C)C[C@@H](CO)N1CCN(Cc2ccc(O)cc2)CCC1=O	4.79% (inactive)
O=C1OC(NC(=O)c2ccccc2)C(N2CCOCC2)=C1Cl (stereo unspecified)	-2.17% (inactive)
O=C(N/N=C/C=C/c1ccco1)c1cccs1	5.08% (inactive)
COc1cccc(-n2c(=S)sc3c(=O)n(-c4ccccc4OC)c(SCC4OCCO4)nc32)c1	-4.72% (inactive)
CC(=O)N1c2ccc(S(=O)(=O)N3CCC(C(=O)NC4CCCCC4C)CC3)cc2CC1C (stereo unspecified)	1.28% (inactive)
C/C(=N\NC(=O)COc1c(C)cccc1C)c1cccs1	-5.85% (inactive)
O=C(O)CN(Cc1ccco1)S(=O)(=O)c1ccc(F)cc1	-0.327% (inactive)
Cc1ccc(N2CCN(c3ccc([N+](=O)[O-])cn3)CC2)c(C)c1	1.39% (inactive)
CC(C)C(NC(=O)c1c(F)cccc1F)C(=O)NCc1ccncc1 (stereo unspecified)	-4.3% (inactive)
CC(=O)c1ccc(N2C(=NC(=O)C(C)C)SC3CS(=O)(=O)CC32)cc1 (stereo unspecified)	-3.55% (inactive)
C[C@H](NC(=O)CC[C@H]1O[C@@H](n2ccc(=O)[nH]c2=O)[C@H](O)[C@@H]1O)c1cccc2ccccc12	-3.28% (inactive)
CC(=O)Nc1ccc(S(=O)(=O)NC2(C(F)(F)F)C(=O)NC(C)=C2C#N)cc1 (stereo unspecified)	-2.54% (inactive)
O=C1/C(=C/c2ccc(F)cc2)SC(=S)N1NS(=O)(=O)c1ccccc1	5.39% (inactive)
COc1cc(C(=O)Nn2c(O)c(C3=c4ccccc4=NC3=O)sc2=S)ccc1O	9.44% (inactive)
COCCCn1c(=O)/c(=C/c2ccccc2OC(C)C)s/c1=C(\C#N)C(=O)Nc1ccc(C(=O)O)cc1	32% (active)
CC(C)(C)C(=O)CCN1C(=O)C2(OCCO2)c2ccccc21	-0.902% (inactive)
O=C(Nc1nc2ccc([N+](=O)[O-])cc2s1)c1ccc(S(=O)(=O)N2CCCc3ccccc32)cc1	34.4% (active)
CC1=CC2=NC(=O)/C(=C/c3coc4ccccc4c3=O)C(=N)N2O1	-6.03% (inactive)
COc1ccc([N+](=O)[O-])cc1C1NN=C(c2cccc3ccccc23)S1 (stereo unspecified)	17.6% (inactive)
CN(C)c1ccc(-n2cccc2/C=N/n2cnnc2)cc1	-0.713% (inactive)
CCOC(=O)N1CCC(N2Cc3cccc(C(=O)Nc4c(C)cccc4CC)c3C2=O)CC1	8.26% (inactive)
Cc1cc(NC(=O)COC(=O)/C=C/c2ccc(C)o2)no1	-5.17% (inactive)

SMILES	inhibition
CCC(=C/c1sc2ccc3ccccc3c2[n+]1C)/C=C1\Sc2ccc3ccccc3c2N1C	38.9% (active)
COc1cc(-c2nnc(Cn3cc(C(F)(F)F)ccc3=O)o2)cc(OC)c1OC	-3.86% (inactive)
CC(=O)NC(Cc1c[nH]c2ccccc12)C(=O)NCCc1ccccc1 (stereo unspecified)	-5.17% (inactive)
O=C(CC1C(=O)NCCN1CC(c1ccccc1)c1ccccc1)NCCc1cn[nH]c1 (stereo unspecified)	7.62% (inactive)
CC(=O)Nc1ccc(C(=O)Nc2nc(-c3cc(C)n(Cc4ccccc4)c3C)cs2)cc1	41.8% (active)
Cc1ccc(S(=O)(=O)NC(=O)COc2ccccc2C)cc1	-3.06% (inactive)
CCCCC(=O)Nc1nc(C)c(-c2csc(Nc3ccc(Cl)cc3)n2)s1	20.5% (inactive)
CCCn1nnnc1NC(=O)COc1ccc(Cl)cc1C	8.48% (inactive)
Cc1cccn2c(CN(C)C3CCCc4ccccc43)c(C(=O)N3CCOCC3)nc12 (stereo unspecified)	-3.79% (inactive)
COc1ccc2c(-c3ccccc3)cc(SCC(=O)N(C)C3CCS(=O)(=O)C3)nc2c1 (stereo unspecified)	-1.73% (inactive)
C[C@@H]1CN([C@H](C)CO)C(=O)CCCn2nncc2CO[C@@H]1CN(C)S(=O)(=O)c1cccc(C#N)c1	4.94% (inactive)
O=C(NCCCCc1ccccc1)C1CC(c2ccc([N+](=O)[O-])cc2)=NO1 (stereo unspecified)	-8.64% (inactive)
CC(=O)Nc1ccc(C(=O)Nc2cccc(S(=O)(=O)NC3=NCCC3)c2)cc1	7.82% (inactive)
N#Cc1ccc(CSc2ncccn2)cc1	-1.45% (inactive)
CC(OC(=O)c1ccccc1N1C(=O)C2C3CCC(C3)C2C1=O)C(=O)c1ccccc1 (stereo unspecified)	-5.61% (inactive)
Cc1cc(O)c(C(=O)/C=C/c2c(F)c(F)c(F)c(F)c2F)c(=O)o1	30% (active)
N#CC1=C(N)Oc2c(sc3ccccc23)C1c1ccco1 (stereo unspecified)	33.4% (active)
O=C(Nc1ccc(Br)cn1)C1CCN(S(=O)(=O)c2cccs2)CC1	-7.26% (inactive)
Cc1ccc(C(=O)N/C(=C/c2ccc(-c3cccc([N+](=O)[O-])c3)o2)C(=O)NCCCN(C)C)cc1	-9.94% (inactive)
COC(=O)CCCC1=CC2=CC(=O)C(C)(OC(=O)c3cccs3)C(=O)C2=CN1c1cccc(C#N)c1 (stereo unspecified)	10.8% (inactive)
Cc1ccc(N(CC(=O)NCC2CCCO2)C(=O)CNS(=O)(=O)c2ccc(Cl)cc2)cc1 (stereo unspecified)	2.66% (inactive)
COc1ccc([N+](=O)[O-])cc1NC(=O)CC1SC(=Nc2cccc(C)c2C)N(/N=C(\C)c2ccc(C)cc2)C1=O (stereo unspecified)	26.7% (active)

SMILES	inhibition
O=C(COc1nc2ccccc2nc1N1CCOCC1)NCC(F)(F)F	-2.03% (inactive)
CN(C(=O)COC(=O)c1cc(-c2ccco2)nc2ccccc12)C1CCS(=O)(=O)C1 (stereo unspecified)	87.6% (active)
CC(=O)c1c(C)[nH]c(C(=O)COC(=O)c2cccc(S(=O)(=O)N(C)c3ccccc3)c2)c1C	-2.3% (inactive)
CC(C)c1nc(CNC(=O)CC2C(=O)NCCN2Cc2ccoc2)cs1 (stereo unspecified)	0.09% (inactive)
Cc1ccsc1/C=N/n1c(=S)[nH]nc(C)c1=O	1.04% (inactive)
CCCCC[C@H](C)N1C[C@@H](COCc2ccccc2)Oc2cc(N3CCC[C@@H]3CO)ccc2S1(=O)=O	1.75% (inactive)
C=C1c2cccc(OC)c2O[C@H](C(=O)OCC)[C@@H]1CCCCCC	52.4% (active)
CCCc1cc(=S)n2c([nH]c3ccccc32)c1C#N	11.9% (inactive)
CCCSc1nc2[nH]ncc2c(=O)[nH]1	0.611% (inactive)
O=C(N/N=C/c1ccoc1)c1ccc(Cl)cc1Cl	-0.584% (inactive)
Cc1cc(C=O)c(C)n1-c1ccc(NC2CCCCC2)c([N+](=O)[O-])c1	0.0872% (inactive)
C#CCOCCOCCOCCNc1nc(N2CCN(C(=O)CCCCCCCCCCNC(=O)Cn3cc(CCCCCN)nn3)CC2)nc(N2CCN(C(=O)CCCCCCCCCCNC(=O)[C@H](CO)n3cc(CCCSC)nn3)CC2)n1	46.8% (active)
CCn1cc(CN2CCN(CC(C)(C)C)C(CCO)C2)c2ccccc21 (stereo unspecified)	-1.34% (inactive)
CN1/C(=c2/s/c(=C3/C(=O)N(c4ccccc4)NC3=Nc3ccccc3)n(C)c2=O)C(C)(C)c2ccccc21	57.3% (active)
Cc1ccc(C(=O)NNc2ncnc3ccccc23)cc1	-2.31% (inactive)
S=c1[nH]nc(NCCc2ccccc2)s1	6.24% (inactive)
COc1ccc(C2(CNC(=O)C(c3ccccc3)c3ccccc3)CCOCC2)cc1OC	-2.03% (inactive)
CC(=O)Nc1cc(-c2ccc(N3CCN(C)CC3)cc2)cn2c(-c3ccc(F)cc3)cnc12	0.533% (inactive)
CCOc1ccc(/C(O)=C2\C(=O)C(=O)N(c3ccc(OC)cc3)C2c2ccccc2[N+](=O)[O-])cc1 (stereo unspecified)	-0.376% (inactive)
COc1cc(/C=C2\SC(=S)N(Nc3ncc(C(F)(F)F)cc3Cl)C2=O)cc(OC)c1OC	31.2% (active)
Brc1cnc(N2CCCC2)nc1N1CCCCC1	-5% (inactive)
O=C1c2cccc(OCC(=O)N3N=C(c4cccs4)CC3c3ccc(F)cc3)c2CCN1Cc1ccccc1 (stereo unspecified)	26.5% (inactive)

SMILES	inhibition
O=C(CCc1ccccc1)Nc1ccc(NC(=O)C2CCCCC2)nc1	-0.446% (inactive)
Nc1ncnc2c1cnn2C1CC(O)C(CO)O1 (stereo unspecified)	4.49% (inactive)
CC(C)Oc1ccc(CCc2nnc(SCC(=O)O)n2-c2ccccc2)cc1	-4.23% (inactive)
CCCCN(C(=O)c1ccc(S(=O)(=O)N2CCOCC2)cc1)C1CCS(=O)(=O)C1 (stereo unspecified)	-1.78% (inactive)
C[C@H]1COC(=O)[C@H](CC(=O)OC(C)(C)C)C/C=C\C[C@@H](CC(=O)N[C@H](CO)Cc2ccccc2)C(=O)N1	-1.24% (inactive)
C/C(=N\NC(=O)c1cc(-c2ccc(O)cc2)nc2ccccc12)c1cccnc1	5.99% (inactive)
CCOc1ccc(S(=O)(=O)N2CCCCC2)cc1NC(=O)CN1CCCC1c1cccs1 (stereo unspecified)	5.31% (inactive)
COc1cccc(CNC(C)C(=O)Nc2ccc(S(=O)(=O)N3CCCC3)cc2)c1 (stereo unspecified)	0.261% (inactive)
COc1ccccc1CCNC(=O)C1CCN(C(=O)/C=C/c2ccccc2)CC1	1.36% (inactive)
Cc1noc(/C=C/c2ccco2)c1S(=O)(=O)N1CCC(C(=O)N2CCc3ccccc32)CC1	31.6% (active)
CCOC(=O)[C@]12CCCC=C1N(Cc1ccc(Cl)cc1Cl)C(=O)[C@H](CC(=O)N1CCCCC1)C2	-1.55% (inactive)
CCCCCCC(=O)Nc1nc(C)c(-c2csc(Nc3cccc(OC)c3)n2)s1	17.7% (inactive)
Cc1cccc(C)c1NC(=O)C1(C)c2cccc[n+]2CC(=O)N1Cc1cccs1 (stereo unspecified)	6.36% (inactive)
CC/C(=N\NC(=O)c1ccccc1Cl)c1ccc(Br)s1	-6.6% (inactive)
COc1ccc(C(=O)Nc2cccc(/C=C(/CCC(=O)O)c3nc4ccccc4s3)c2)cc1	35.2% (active)
Cc1nc(CC(=O)NNS(=O)(=O)c2ccc(F)c(Cl)c2)cs1	-1.28% (inactive)
Cc1cccc(NC(=O)CSC(N)=O)c1C	-2.73% (inactive)
COc1ccc2c(c1OC)C(=O)N(c1ncn[nH]1)C2	0.954% (inactive)
CC(=O)C1=C(C)NC(C)=C(C(C)=O)C1c1cn(-c2ccccc2)nc1-c1cccs1	11.6% (inactive)
CC1(C(=O)NCc2ccc3c(c2)OCO3)CCN1C(=O)Cc1cccc2ccccc12 (stereo unspecified)	-4.65% (inactive)
